TDP1 cell CPT – DT40-hTDP1 cell growth loss with CPT | actives 12% (n = 420,000) | chicken DT40 Tdp1-/-;hTDP1 cells + 20 nM CPT, ATP luminescence, 48 h | Potency, µM (top dose mostly 46.2 µM), inactives show at the highest dose activity change, negative = growth inhibition, most hits filed as inhibitors; note: potency is the fitted concentration of half-maximal effect; nearly all actives have a fitted effect of over 55% in size
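Chicken DT40 Tdp1-/- cells stably complemented with human TDP1 were seeded at 400 cells/well in medium containing 20 nM camptothecin, exposed to pin-transferred compounds, and grown at 37 °C for at least 48 hr. Viability was read as ATP luminescence.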
ELG1 DNA repair – blocks ELG1-dependent DNA repair in HEK293T cells | HEK293T ELG1-luciferase reporter, luminescence, 16 h; DNA damage induced by 5-fluorouridine | Potency, µM (titrated, usually from 46.1 µM), for inactives: at the highest dose activity change, negative = inhibition, most hits filed as inhibitors | actives 2.3% (n = 330,000) | AID 504467; note: potency is the fitted concentration of half-maximal effect; nearly all actives have a fitted effect of over 55% in size
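Reporter activity after DNA damage by 5-fluorouridine is monitored. Compound-treated cells incubate 16 hr at 37 °C, then ONE-Glo is added for 30 min before luminescence reading.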
TDP1 cell noCPT – qHTS for Inhibitors of human tyrosyl-DNA phosphodiesterase 1 (TDP1): qHTS in cells in absence of CPT; DT40 Tdp1-/- hTDP1 cells, no CPT, ATP luminescence, 48 h; Potency, µM (highest dose often 46.2 µM), for the others: at the top dose activity change, negative = growth inhibition, usual class: inhibitors; actives 15% (n = 420,000); note: potency is the fitted concentration of half-maximal effect; nearly all actives have a fitted effect of over 55% in size
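Growth kinetics read by CellTiter-Glo luminescence after ≥48 hr at 37 °C. Cells: DT40 Tdp1-/- stably carrying human TDP1, 400 per well, compound exposure in the absence of CPT (DMSO vehicle).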
IL-1B inflam inh – inflammasome signaling inhibition, IL-1 beta readout | THP-1 LPS/ATP IL-1B secretion, AlphaLISA, 16 h; hits give low values | activity change, % at 57.5 µM | actives 4.7% (n = 360,000); in the data active = activity change below about -50%; inconclusive = mostly about -30% to -49%
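THP-1 cells pretreated 1 hr with compounds (up to 57.5 uM final), then stimulated with LPS (250 ng/mL final) plus ATP (1.25 mM final); secreted IL-1B measured by AlphaLISA after 16 hr, decreased signal indicating inhibition.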
HT1080 IDH1KD tx – kills HT-1080 cells with IDH1 knockdown; HT-1080 IDH1 knockdown viability, ATP luminescence, 48 h; Potency, µM (series often up to 46.1 µM), inactives show top-dose activity, negative = toxicity, most hits filed as cytotoxic; actives 2% (n = 360,000);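 note: potency is the fitted concentration of half-maximal effect; 0% = DMSO wells and -100% = cell-free medium wells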
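Using the IDH1-knockdown HT-1080 line run in the same batch and compound series as the NT line, viability after 48 h at 37 °C was determined by CellTiter-Glo luminescence and expressed as % activity.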
HT1080-NT tox – kills 2HG-producing HT-1080-NT fibrosarcoma cells | HT-1080-NT fibrosarcoma viability, CellTiter-Glo ATP luminescence, 48 h | Potency, µM (doses to about 46.1 µM), for the others: at the highest dose activity, negative = less viability, hits mostly cytotoxic | actives 1.6% (n = 360,000);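 note: NT is the 2HG producing partner of a matched IDH1 knockdown line; potency is the fitted concentration of half-maximal effect; 0% = DMSO-treated cells and -100% = media-only wells without cells; nearly all actives have a fitted effect of over 55% in size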
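Fibrosarcoma NT cells, 750 per well in 5% FBS RPMI, were exposed to compound for 48 hours. Viability: CellTiter-Glo luminescence.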
An asterisk follows results filed as active; i = inactive; ? = inconclusive; nt = no result shown; [ ] = another dose, or the depositor's remark. This is a sample that favours compounds with a hit; in the whole collection about 19% have one here. Unless noted, calls come from the whole dose curve; as a rule, active = well fitted curve in the direction sought with a large enough effect; inconclusive = small, poorly fitted or top-dose-only effect, or another doubt; inactive = no such curve, though single readings can be large; an effect the other way counts as inactive or inconclusive. Unless noted, % is set by controls: 0 for no effect and ±100 for the full control effect.

SMILES	TDP1 cell CPT	ELG1 DNA repair	TDP1 cell noCPT	IL-1B inflam inh	HT1080 IDH1KD tx	HT1080-NT tox
Cc1cccc(-c2nnc3n(CCc4ccccc4)c(=O)c4ccccc4n23)c1	?	nt	25.9µM*	nt	nt	nt
COc1ccc(S(=O)(=O)Nc2cc3c4c(c2)CCC(=O)N4CCC3)cc1C	16.4µM*	2.0%	?	20.0	-15.5%	-7.7%
Oc1ccc2ccccc2c1/C=N/c1nc2c(s1)CCCC2	?	0.6%	29.1µM*	0.0	23.1µM*	?
CCc1nc2ccc(C(=O)N(CC)CCN(C)C)cn2c1N(C)C(=O)c1cccc(OC)c1	-4.5%	nt	-0.2%	3.2	1.4%	?
Cc1ccc(-c2nc(SC(C)C(=O)N3CCCC3)n[nH]2)cc1 (centres undefined)	-24.0%	20.8%	-20.5%	11.4	2.0%	1.7%
Cc1cc(/C=C2/NC(=O)NC2=O)c(C)n1C	?	4.0%	?	18.2	1.9%	0.4%
COc1ccc(C(=O)O)cc1S(=O)(=O)Nc1ccccc1Cc1ccccc1	3.4%	3.9%	5.5%	35.1	11.2%	-2.6%
C=CCn1c(=O)c2c3c(sc2n2c(Nc4ccc(C(=O)OCC)cc4)nnc12)CCCC3	13µM*	-17.2%	11.6µM*	13.7	-4.7%	0.4%
O=C(C=C(C(=O)c1ccccc1)c1ccccc1)c1ccccc1	23.1µM*	nt	20.6µM*	?	-15.5%	-12.2%
CCc1ccc(NC(=O)CSc2nc3ccccc3nc2N2CCCC2)cc1	10.3µM*	?	4.61µM*	21.6	-10.7%	4.3%
C=CCSc1nnc(-c2cc3c(C(F)(F)F)nn(C)c3s2)n1C	4.4%	3.5%	-8.6%	-13.3	7.1%	20.9%
COc1ccccc1NC(=O)COc1ccc(C(=O)NC2CCCc3ccccc32)cc1OC (centres undefined)	?	-1.3%	7.31µM*	33.0	-9.4%	-18.2%
COc1ccccc1CCNC(C)CCc1ccc(O)cc1 (centres undefined)	?	10.8%	-19.7%	-3.4	-0.9%	4.9%
O=S(=O)(c1ccc(F)cc1)c1nc(-c2ccccc2)oc1N1CCOCC1	-25.6%	-0.8%	-22.6%	0.0	-13.0%	-7.9%
CCC1(c2ccccc2)NC(=O)N(CC(=O)Nc2ccccc2N2CCCC2)C1=O (centres undefined)	?	3.2%	-19.4%	9.1	-17.2%	-3.2%
Clc1cccc(/C(Cc2nc3ccccc3[nH]2)=N\Nc2ccccc2)c1	?	?	?	-78.2*	?	?
Cc1cccc(CN2C(=O)CSc3ccc(C(=O)NC4CC4)cc32)c1	0.731µM*	1.3%	?	-4.1	-7.3%	-12.6%
CCCCN(CCCC)S(=O)(=O)c1ccc(C(=O)Nc2nnc(COC)o2)cc1	18.4µM*	-18.7%	16.4µM*	30.1	11.6µM*	?
Cc1cc(=O)oc2c(C(=O)/C=C\c3cccs3)c(O)ccc12	?	-25.9%	?	-98.9*	20.6µM*	?
COCCCNC(=O)C1CCC(CNS(=O)(=O)c2ccc(Cl)cc2)CC1 (centres undefined)	-4.5%	3.0%	-21.6%	-9.6	-7.0%	-14.1%
Cc1[nH]c(-c2ccc(F)cc2)cc1C(=O)N1CCN(c2ccccc2)CC1	?	?	?	-55.7*	-20.8%	-27.7%
Cc1cc(C(=O)COC(=O)CCc2nc3ccccc3c(=O)[nH]2)c(C)n1CC1CCCO1 (centres undefined)	-22.1%	2.8%	-4.3%	24.1	-5.1%	-17.3%
CCOC(=O)C1CCCN(S(=O)(=O)c2cc3c4c(c2)CCC(=O)N4CCC3)C1 (centres undefined)	23.1µM*	-12.4%	20.6µM*	29.7	-23.5%	-28.3%
COC(=O)[C@@]12C[C@@H](CC(=O)N3CCCC3)C(=O)N(Cc3ccco3)C1=CCC(C)(C)C2	?	nt	16.4µM*	-8.0	-0.3%	11.3%
COc1ccccc1-c1ccnc2c(-c3ccc(Br)cc3)c(C)nn12	-17.9%	nt	-23.4%	nt	nt	nt
SMILES	TDP1 cell CPT	ELG1 DNA repair	TDP1 cell noCPT	IL-1B inflam inh	HT1080 IDH1KD tx	HT1080-NT tox
NC(CC(=O)NC(c1ccccc1)(c1ccccc1)c1ccccc1)C(=O)O (centres undefined)	16.0%	?	0.0%	6.5	6.4%	4.9%
CC(C)(C)OC(=O)NCCCC[C@H](NC(=O)c1[nH]cnc1C(=O)Nc1ccc(CNC(=O)OC(C)(C)C)cc1)C(=O)OC(C)(C)C	5.8µM*	?	4.61µM*	0.0	?	?
COc1cccc(CNS(=O)(=O)c2ccc3c(c2)C(C)(C)C(=O)N3C)c1	2.1%	25.9%	0.7%	39.1	2.3%	12.3%
Clc1cncc(Cl)c1NNc1c2ccccc2nc2ccccc12	?	3.7%	?	18.7	-6.8%	-0.2%
COc1cc(CCC(=O)Nc2cc(C)cc(C)c2)cc(OC)c1OC	-24.8%	?	16.4µM*	24.3	?	8.6%
COc1ccc(NC(=O)CSC2=Nc3ccccc3C3=NC(CCC(=O)NCCc4ccccc4)C(=O)N23)c(OC)c1 (centres undefined)	23.1µM*	nt	8.2µM*	nt	nt	nt
OCC1(Cc2ccccc2)CCN(Cc2cccc(F)c2F)CC1	?	-13.5%	?	-11.9	-1.1%	4.6%
COc1cccc(CNC(=O)c2c(O)nc3ccccn3c2=O)c1	-10.4%	nt	?	nt	nt	nt
O=C(NCCc1ccccc1)C1CCCN(S(=O)(=O)c2cccc3nsnc23)C1 (centres undefined)	?	?	13µM*	0.0	0.6%	3.0%
O=C(N/N=C/c1ccc2c(c1)OCO2)C(=O)Nc1cccc(Cl)c1	3.9%	?	-1.7%	-20.0	4.1%	0.0%
CCC(=O)N1CCc2cc(S(=O)(=O)NCCC(=O)N3CCN(Cc4ccccc4)CC3)ccc21	-14.5%	?	-27.8%	1.3	2.8%	0.1%
COc1ccc(CCn2c(C)cc(C(=O)CSc3nc(N)cc(=O)[nH]3)c2C)cc1	11.6µM*	?	11.6µM*	-17.0	-23.5%	?
Cc1cccc(N2CCN(C(=O)c3nn(C)c4c3CS(=O)(=O)c3ccccc3-4)CC2)c1C	13µM*	-11.5%	16.4µM*	-5.8	-0.8%	-16.0%
CC(C)[C@@H]1Cc2[nH][nH]c(=O)c2[C@H](C(C)C)O1	-16.1%	nt	-23.6%	-9.6	-15.0%	4.6%
COc1cc(/C=N/NC(=O)C(=O)/C=C2\NC(C)(C)Cc3ccccc32)ccc1O	?	?	?	-53.4*	?	?
